{"source": "ChEMBL document CHEMBL5308541", "about": "“MAIP: An Open-Source Tool to Enrich High-Throughput Screening Output and Identify Novel, Druglike Molecules with Antimalarial Activity” (ACS Med Chem Lett, 2023)", "note": "The campaign covered roughly 150,000 compounds. About 540 (0.36%) showed an effect of 50% or more. This is one part of a sample in which strong results are shown more often than they occur."}
{"tested_on": "Plasmodium falciparum", "experiment": "Primary screen in NF54 nanoGlo assay, in single point, at 2uM, 72h; a lower Z score goes with more inhibition", "format": "functional, Erythrocyte", "conditions": "timepoint 72 hour", "units": {"% Inhibition": "%"}}
{"molecule": "Cc1nc(N2CCN(CC(=O)NC3CCCCC3)CC2)c2cc[nH]c2n1", "% Inhibition": -11, "Z score": 2.32}
{"molecule": "CNc1nc(N2CCN(CC(=O)NC3CCCCC3)CC2)nc2ccccc12", "% Inhibition": 80, "Z score": -14.07}
{"molecule": "CCN1CCC[C@@H]1CN(CCN(C)C)C(=O)c1ccc(-c2cncnc2)cc1F", "% Inhibition": 2, "Z score": -0.24}
{"molecule": "N[C@H]1CC[C@@H](NC2CCN(c3ccc(F)c(F)c3)CC2)CC1", "% Inhibition": 53, "Z score": -9.21}
{"molecule": "Fc1ccc(N2CCC(N[C@@H]3COC4(CCNCC4)C3)CC2)cc1F", "% Inhibition": 23, "Z score": -4.05}
{"molecule": "CCc1ccc(Nc2nc(C(=O)NCCc3c[nH]cn3)nc3ccccc23)cc1", "% Inhibition": 7, "Z score": -1.15}
{"molecule": "COc1ccc(-c2cncc(C(=O)NCC3CCN(CCN(C)C)CC3)c2)cc1", "% Inhibition": 94, "Z score": -16.22}
{"molecule": "COCCN1CCC(CN(C)C(=O)c2ccc(-c3cncc(N)c3)cc2)CC1", "% Inhibition": 2, "Z score": -0.4}
{"molecule": "Cc1cc(O)c(Cl)cc1-c1cccc2c(N)ccnc12", "% Inhibition": 82, "Z score": -14.53}
{"molecule": "Cn1ccc2c(-c3cccc4c(N)ccnc34)ccnc21", "% Inhibition": 6, "Z score": -1.24}
{"molecule": "Cc1cc(O)c(Cl)cc1-c1ccc2nccc(N)c2c1", "% Inhibition": 91, "Z score": -15.94}
{"molecule": "Cc1cc(O)c(Cl)cc1-c1ccc2ncnc(N)c2c1", "% Inhibition": -5, "Z score": 0.82}
{"molecule": "Cc1cc(O)c(Cl)cc1-c1ncnc2[nH]ccc12", "% Inhibition": 1, "Z score": -0.29}
{"molecule": "O[C@@H](CNCc1cc2cc(Cl)c(Cl)cc2[nH]1)c1ccc(F)cc1", "% Inhibition": 76, "Z score": -13.27}
{"molecule": "OC[C@H](CNCc1cc2ccc(F)cc2[nH]1)c1ccccc1Cl", "% Inhibition": 41, "Z score": -6.28}
{"molecule": "CC(CNc1nc(NCC(C)N2CCOCC2)c2cc(Cl)ccc2n1)N1CCOCC1", "note": "(stereo unspecified)", "% Inhibition": 78, "Z score": -13.62}
{"molecule": "CCN1CCN(CCOc2ccccc2CN(C)Cc2cccc3cnccc23)CC1", "% Inhibition": 7, "Z score": -1.54}
{"molecule": "CN1CCN(CCOc2ccccc2CN(C)Cc2cc3cc(F)ccc3[nH]2)CC1", "% Inhibition": 73, "Z score": -14.51}
{"molecule": "COc1ccc(-c2ccnc(C3CCN(c4ccnc(C#N)n4)CC3)n2)cc1", "% Inhibition": -1, "Z score": 0.14}
{"molecule": "c1cc(N2CCOCC2)nc(C2CCN(CC34CNCC3C4)CC2)n1", "note": "(stereo unspecified)", "% Inhibition": -8, "Z score": 1.26}
{"molecule": "c1ccc(-c2ccnc(C3CCN(CC45CNCC4C5)CC3)n2)cc1", "note": "(stereo unspecified)", "% Inhibition": 89, "Z score": -13.57}
{"molecule": "O=C(NCc1cccc(-c2cccnc2)c1)N[C@H]1CCN(C2CCCCC2)C1", "% Inhibition": 51, "Z score": -7.77}
{"molecule": "C[C@H]1CN(C2CCOCC2)CCN1C(=O)NCc1cccc(-c2cccnc2)c1", "% Inhibition": -1, "Z score": 0.29}
{"molecule": "CC(C)c1ccc(-c2nc(CN3CCCCC3)cc(CN3CCCCC3)c2O)cc1", "% Inhibition": 90, "Z score": -15.77}
{"molecule": "Cc1ccc(Nc2ncc(-c3ccc(Cl)c(OC(F)(F)F)c3)cn2)cc1", "% Inhibition": -5, "Z score": 1}
{"molecule": "CCN1CCN(c2ccc(CNCc3cccc(O)c3)cc2F)CC1", "% Inhibition": 90, "Z score": -19.29}
{"molecule": "CN1CCCN(Cc2ccc(CNCc3cccc(O)c3)cc2)CC1", "% Inhibition": 17, "Z score": -3.36}
{"molecule": "Cc1nc2ccccc2c(O)c1CC[C@H](C)NC1CCNCC1", "% Inhibition": -3, "Z score": 0.51}
{"molecule": "CCCCN(C)C[C@@H](C)NC(=O)CCCN1CCN(c2ccccc2)CC1", "% Inhibition": -5, "Z score": 1.09}
{"molecule": "CN1CCC(N2CCC(NC(=O)c3ccncn3)CC2)CC1", "% Inhibition": -17, "Z score": 2.56}
{"molecule": "Cc1ccc(-c2cc(C(=O)NC3CCN(C4CCN(C)CC4)CC3)n[nH]2)cc1C", "% Inhibition": 95, "Z score": -16.77}
{"molecule": "Cc1ccc(-c2cc(C(=O)N[C@H]3CCCN(C4CCN(C)CC4)C3)n[nH]2)s1", "% Inhibition": 5, "Z score": -0.79}
{"molecule": "CCc1oc2ccccc2c1CNC[C@H](O)c1ccc(Cl)cc1", "% Inhibition": 98, "Z score": -19.37}
{"molecule": "Cn1cc(CNC[C@H](O)c2ccc(F)c(F)c2)c(-c2cc3ccccc3o2)n1", "% Inhibition": 19, "Z score": -3.4}
{"molecule": "CN([C@@H](c1ccccc1)c1ccccc1Br)S(=O)(=O)c1c[nH]c2ncccc12", "% Inhibition": 60, "Z score": -11.93}
{"molecule": "C[C@](O)(CNS(=O)(=O)c1c[nH]c2ncccc12)C(c1ccccc1)c1ccccc1", "% Inhibition": 4, "Z score": -0.63}
{"molecule": "Cc1ccc2[nH]cc(-c3cc(N4CCCCC4)ncn3)c2c1", "% Inhibition": 11, "Z score": -2.17}
{"molecule": "Cc1ccc2[nH]cc(-c3cc(N4CCOCC4)nc(N)n3)c2c1", "% Inhibition": 52, "Z score": -10.41}
{"molecule": "C[C@@H](c1cccc(-c2cc(N3CCOCC3)nc(N)n2)c1)N1CCCC1", "% Inhibition": -1, "Z score": 0.25}
{"molecule": "NC(=O)c1ccc(CNC(=O)NCC[C@H](O)c2ccccc2)o1", "% Inhibition": -10, "Z score": 1.46}
{"molecule": "CC(C)(O)C#Cc1ccc(CN(CC2CCN(C3CCCC3)CC2)C[C@H]2CCCO2)cc1", "% Inhibition": -11, "Z score": 1.92}
{"molecule": "CC(C)N1CCN(CCCN2CCN(C)C3(CCCCC3)C2)CC1", "% Inhibition": 3, "Z score": -0.69}
{"molecule": "Cc1cc(N2CCC(N(C)Cc3ncc(-c4ccccc4C)o3)CC2)nc(C)n1", "% Inhibition": -3, "Z score": 0.66}
{"molecule": "CN1CCC(Oc2ccc(NC(=O)c3cn4ccnc4s3)cn2)CC1", "% Inhibition": 90, "Z score": -15.87}
{"molecule": "CN1CCC(Oc2ccc(NCc3ccc(N(C)C)nc3)cn2)CC1", "% Inhibition": -17, "Z score": 3.56}
{"molecule": "CN1CCC(CNC2CC3CC(C2)N(C(=O)OC(C)(C)C)C3)CC1", "note": "(stereo unspecified)", "% Inhibition": 72, "Z score": -15.46}
{"molecule": "COc1cc2nc(-c3cc(Cl)c(O)cc3C)nc(N)c2cc1OC", "% Inhibition": 2, "Z score": -0.41}
{"molecule": "COc1cc2nc(-c3ccc(F)c4cccnc34)nc(N)c2cc1OC", "% Inhibition": 96, "Z score": -14.63}
{"molecule": "COc1ccnc(CN2CC[C@H](Nc3ncccn3)C2)c1OC", "% Inhibition": -5, "Z score": 0.75}
{"molecule": "Cc1nc(C)c(C)c(N2CC(OCc3ccccc3)C2)n1", "% Inhibition": -11, "Z score": 1.9}
{"molecule": "COc1ccc2c(N3CC[C@H](CN4CCCC4)C3)ccnc2c1", "% Inhibition": 91, "Z score": -15.93}
{"molecule": "CN1CCN(C[C@H]2CCCN(C(=O)c3ccnc4ccccc34)C2)CC1", "% Inhibition": 5, "Z score": -1.03}
{"molecule": "COCC1CCN(c2ccnc3cc(F)ccc23)CC1", "% Inhibition": 7, "Z score": -1.37}
{"molecule": "CN1CCN(CC2CCN(c3ccnc4ccccc34)CC2)CC1", "% Inhibition": 98, "Z score": -16.96}
{"molecule": "COc1ccc2nccc(N3CCC(O)CC3)c2c1", "% Inhibition": 5, "Z score": -0.83}
{"molecule": "c1ccc(CN2CCC[C@H](CNC3CCN(c4ccc5c(c4)OCO5)CC3)C2)cc1", "% Inhibition": 14, "Z score": -2.53}
{"molecule": "CC(=O)N1CCC(CNC2CCC(C)(N3CCCC3)CC2)CC1", "note": "(stereo unspecified)", "% Inhibition": -10, "Z score": 1.74}
{"molecule": "CC1(N2CCC2)CCC(NC[C@H]2CCN(Cc3ccccc3)C2)CC1", "note": "(stereo partly specified)", "% Inhibition": 73, "Z score": -12.59}
{"molecule": "Nc1ccnc2ccc(-c3ccc(C(=O)NCC4CCOCC4)cc3)cc12", "% Inhibition": 83, "Z score": -16.44}
{"molecule": "OC1CN(c2ccnc3ccccc23)CCC1N1CCN(c2ccccn2)CC1", "note": "(stereo unspecified)", "% Inhibition": -7, "Z score": 1.2}
{"molecule": "O=C(NC1CCN(CCOc2ccc(Cl)cc2)CC1)c1c[nH]c2ccncc2c1=O", "% Inhibition": 94, "Z score": -14.22}
{"molecule": "CCCCN1CCC(NC(=O)c2c[nH]c3ncccc23)CC1", "% Inhibition": -8, "Z score": 1.66}
{"molecule": "CCCc1cc(NCC2(N3CCN(C)CC3)CCCCC2)n2nccc2n1", "% Inhibition": -3, "Z score": 0.64}
{"molecule": "CNc1cc([C@H]2C[C@@H](NC3CC(C)(C)NC(C)(C)C3)C2)ncn1", "% Inhibition": 11, "Z score": -1.95}
{"molecule": "CNc1nc(N[C@H]2CCCN(Cc3ccc(Cl)cc3)C2)nc2c1CCC2", "% Inhibition": 49, "Z score": -8.5}
{"molecule": "Cc1cc(N2CCC(NC3CCCC3Cc3ccc(F)cc3)CC2)nc(N)n1", "note": "(stereo unspecified)", "% Inhibition": 96, "Z score": -14.52}
{"molecule": "Cc1cc(N2CCC(N(C)Cc3ccc4nsnc4c3)CC2)nc(N)n1", "% Inhibition": 18, "Z score": -3.91}
{"molecule": "Cc1cc(N2CCC(NCc3ccc(C(F)(F)F)cc3F)CC2)nc(N)n1", "% Inhibition": 10, "Z score": -2.1}
{"molecule": "CN(C)c1ncc(CN2CCN(c3nsc4ccccc34)CC2)cn1", "% Inhibition": 5, "Z score": -0.94}
{"molecule": "O=C(Nc1cnc2c(c1)COCC2)c1cc2c(OC(F)(F)F)cccc2[nH]1", "% Inhibition": 93, "Z score": -14.17}
{"molecule": "CN(c1ccccc1)c1ccc(CN2CCN([C@H]3CCNC3)CC2)cc1", "% Inhibition": 68, "Z score": -13.59}
{"molecule": "Cc1ocnc1CNC[C@H](O)c1ccc(Cl)c(Cl)c1", "% Inhibition": 94, "Z score": -18.67}
{"molecule": "Cn1nc(C(=O)Nc2cnc(CC3CC3)nc2)cc1C(F)(F)F", "% Inhibition": 1, "Z score": -0.26}
{"molecule": "CCCN1CCC(Nc2cc(C)nc3ccccc23)CC1", "% Inhibition": 58, "Z score": -8.81}
{"molecule": "CCC(=O)N1CC[C@H](Nc2cc(C)nc3ccccc23)C1", "% Inhibition": -8, "Z score": 1.36}
{"molecule": "Cc1ccc2[nH]c(-c3cc4n(n3)CCN(c3ccnc(N)n3)C4)nc2c1C", "% Inhibition": 84, "Z score": -16.64}
{"molecule": "CN1CCC(N(C)C[C@H](Nc2ncnc3ccccc23)c2ccccc2)CC1", "% Inhibition": 98, "Z score": -17.15}
{"molecule": "C[C@](O)(CN1CCC(NCc2ccccc2)CC1)C(F)(F)F", "% Inhibition": -6, "Z score": 0.96}
{"molecule": "COc1ccccc1N1CCN(C2CCN(c3ccc(C(=O)N[C@@H](C)c4ccccc4)cc3)CC2)CC1", "% Inhibition": -11, "Z score": 1.99}
{"molecule": "OC1(c2ccc(Cl)cc2)CCN(C[C@@H]2CCCN3CCCC[C@H]23)CC1", "% Inhibition": 82, "Z score": -16.27}
{"molecule": "CCNc1nc(NCc2ccccc2)c2cn[nH]c2n1", "% Inhibition": -6, "Z score": 1.21}
{"molecule": "COCCNc1nc(N[C@@H](C)c2ccccc2)c2ccccc2n1", "% Inhibition": 52, "Z score": -11.2}
{"molecule": "CC(CCO)CNc1nc(NCC(C)CCO)c2ccccc2n1", "note": "(stereo unspecified)", "% Inhibition": 1, "Z score": -0.17}
